Assay outcomes from PubChem.
ZTA counter – ZTA (EBV) inhibition in EBNA-1 counter-screen | ZTA-DNA binding, fluorescence polarization | 320,000 compounds, 0.15% hits | P03206 | inhibition, % at 11 µM | AID 2234; in the data active means inhibition above about 33%
Target sequence (P03206 whole entry, looked up): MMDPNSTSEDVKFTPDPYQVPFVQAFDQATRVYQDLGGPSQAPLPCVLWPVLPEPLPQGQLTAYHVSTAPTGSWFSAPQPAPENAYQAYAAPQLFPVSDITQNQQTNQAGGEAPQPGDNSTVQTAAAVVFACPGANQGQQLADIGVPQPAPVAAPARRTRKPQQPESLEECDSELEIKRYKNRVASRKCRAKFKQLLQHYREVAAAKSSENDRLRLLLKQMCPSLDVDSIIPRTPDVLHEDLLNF
MEX-5 binding – MEX-5 zinc finger RNA-binding disruptors – biochemical, C. elegans, fluorescence polarization, MLPCN library, primary screen; Zinc finger protein mex-5 (Caenorhabditis elegans), Q9XUB2; MEX-5/FITC-TCR2 RNA binding; active compounds read low; activity score (negative = inhibition of binding), % at 10 µM; 300,000 compounds, 0.38% hits;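 active means inhibition past about -25% in most replicates, and total fluorescence under double the plate's negative control median, limit read from the data; inconclusive means replicates evenly split on the limit, or fluorescence at least double controls; inactive means too little inhibition in most replicates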
EBNA-1 inhibitor – EBNA-1 DNA-binding inhibitors, primary screen, biochemical, fluorescence polarization; inhibition, % at 14.8 µM; 300,000 compounds, 0.34% hits; AID 1950, 2009; in the data active means inhibition above about 28%
EBV gp42 block – Epstein-Barr virus gp42 inhibitors, primary screen, biochemical, uHTS, fluorescence polarization; Fluorescence polarization binding assay, mP read-out; inhibition, % (tested at 21.74 µM); 220,000 compounds, 0.42% hits; AID 1085, 2008; in the data active means inhibition above about 50%
Target sequence (Q1HVG2 whole entry, looked up): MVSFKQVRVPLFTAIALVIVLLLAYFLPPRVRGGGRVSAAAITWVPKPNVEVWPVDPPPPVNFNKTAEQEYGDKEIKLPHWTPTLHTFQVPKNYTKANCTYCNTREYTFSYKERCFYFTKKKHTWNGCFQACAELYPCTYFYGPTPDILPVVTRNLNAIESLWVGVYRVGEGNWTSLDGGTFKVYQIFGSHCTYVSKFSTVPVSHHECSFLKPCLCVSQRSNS
Zta DNA confirm – EBV Zta binding to ZRE DNA, inhibitors, confirmation, biochemical, fluorescence polarization, triplicate | shares compounds with ZTA counter | inhibition, % at 11.1 µM | 320 compounds, 30% hits | AID 2361, 2010;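 active means mean inhibition across triplicate runs above the hit threshold derived for the original primary screen, cut at about 33% in these data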
EBNA1 counter – EBNA-1 DNA-binding inhibition, counter-screen for ZTA inhibitor project, biochemical, fluorescence polarization | shares compounds with ZTA counter | inhibition, % at 14.8 µM | 320 tested, under 10 active; call rule not given here
A number is an active result; . = inactive; ? = inconclusive; / = no result given. Only some compounds are listed: those with a hit (about 1% of all), similar ones and a draw of the others.

SMILES | ZTA counter | MEX-5 binding | EBNA-1 inhibitor | EBV gp42 block | Zta DNA confirm | EBNA1 counter
CCCN1C(=O)/C(=C/c2c(NCCCOC(C)C)nc3c(C)cccn3c2=O)SC1=S | . | . | . | . | / | /
CCNc1ccc2noc3c2c1C(=O)c1ccccc1-3 | 63 | ? | . | 56 | . | .
Cc1ccccc1CNC(=O)C(=O)NCCC1CCCCN1S(=O)(=O)c1cccs1 (stereo not given) | . | . | . | / | / | /
COc1cc(OC)c(OC)cc1CNC(=O)c1cc(=O)[nH]c2ccccc12 | . | . | . | / | / | /
C#CCOCCOCCOCCNc1nc(OC)nc(N2CCN(C(=O)[C@H](CCCCN)n3cc(C(N)CO)nn3)CC2)n1 (stereo not given in full) | / | . | / | . | / | /
C#CCOCCOCCOCCNc1nc(N2CCN(C(=O)CCCCCCCCCCNC(=O)[C@@H](CCC(=O)O)n3cc(CCCCCN)nn3)CC2)nc(N2CCN(C(=O)CCCCCCCCCCNC(=O)[C@H](CCCCN)n3cc(C[C@@H](C)CC)nn3)CC2)n1 | 53.8 | / | . | / | . | .
Cc1ccc2nc(NC(=O)COC(=O)CSc3nc(C)cc(C)n3)sc2c1 | . | . | . | . | / | /
C#CCOCCOCCOCCNc1nc(N2CCN(C(=O)CCCCCCCCCCNC(=O)[C@@H](CCC(=O)O)n3cc(CCCCCN)nn3)CC2)nc(N2CCN(C(=O)CCCCCCCCCCNC(=O)[C@H](CO)n3cc(CCCCCN)nn3)CC2)n1 | 37.1 | / | . | / | . | .
C#CCOCCOCCOCCNc1nc(N2CCOCC2)nc(N2CCN(C(=O)[C@H](CCCCN)n3cc([C@@H](N)CO)nn3)CC2)n1 | 168.3 | . | . | . | . | .
Cc1ccc(C)c(N2CCN(C(=O)c3ccc(NC4=NC5CS(=O)(=O)CC5S4)cc3)CC2)c1 (stereo not given) | . | . | . | / | / | /
O=Cc1ccccc1-c1cn(CCCOCc2ccccc2)nn1 | . | . | . | / | / | /
COc1cc(NC(=O)c2csc(N)n2)cc(C(=O)Nc2cccc(C(F)(F)F)c2)c1 | 41 | . | . | . | . | .
C(=C\n1nnc2ccccc21)/c1ccccn1 | . | . | . | / | / | /
CCCCN1C(=O)/C(=C/C=C2\SCCN2C)SC1=S | / | . | / | . | / | /
COC(=O)c1c(C(=O)OC)c2ccccn2c1C(=O)c1ccc([N+](=O)[O-])cc1 | . | . | . | / | / | /
Nc1c(C(=O)Nc2cccc(C(=O)O)c2)sc2nc3c(cc12)CCCC3 | . | . | . | / | / | /
C#CCOCCOCCOCCNc1nc(N2CCN(C(=O)CCCCCCCCCCNC(=O)[C@H]([C@@H](C)CC)n3cc(CCCCN=C(N)N)nn3)CC2)nc(N2CCN(C(=O)CCCCCCCCCCNC(=O)[C@@H]([C@H](C)O)n3cc(C)nn3)CC2)n1 | 68 | / | . | / | 61 | .
CN=c1scc(-c2cccs2)n1/N=C/c1ccc(O)c(O)c1O | . | . | . | . | / | /
CC(=O)NN1C(=O)c2ccccc2NC1c1ccccn1 (stereo not given) | . | . | . | . | / | /
COc1ccc(Nc2nc(C)nc3c2oc2ccccc23)c(OC)c1 | 39 | . | . | / | . | .
C#CCOCCOCCOCCNc1nc(N2CCN(C(=O)CCCCCCCCCCNC(=O)[C@H](CCCCN)n3cc(C[C@@H](C)CC)nn3)CC2)nc(N2CCN(C(=O)CCCCCCCCCCNC(=O)[C@@H]([C@H](C)O)n3cc(C)nn3)CC2)n1 | 50 | / | . | / | . | .
CCn1c(SCC(=O)NC2CCCCC2)nc2c(c1=O)SCC2 | . | . | . | / | / | /
C#CCOCCOCCOCCNc1nc(N2CCN(C(=O)CCCCCCCCCCNC(=O)[C@@H](CCSC)n3cc(CCO)nn3)CC2)nc(N2CCN(C(=O)CCCCCCCCCCNC(=O)[C@H](CCCN=C(N)N)n3cc(C[C@@H](C)CC)nn3)CC2)n1 | 141.1 | / | . | / | 62.1 | .
C#CCOCCOCCOCCNc1nc(N2CCN(C(=O)CCCCCCCCCCNC(=O)Cn3cc(C[C@@H](C)O)nn3)CC2)nc(N2CCN(C(=O)CCCCCCCCCCNC(=O)[C@@H]([C@H](C)CC)n3cc(CCCCCN)nn3)CC2)n1 | . | / | . | / | / | /
Cc1cccc(NC(=O)COc2ccc(/C=C\c3[nH]c(=O)[nH]c(=O)c3[N+](=O)[O-])cc2)c1 | 44 | . | . | . | 42 | .
SMILES | ZTA counter | MEX-5 binding | EBNA-1 inhibitor | EBV gp42 block | Zta DNA confirm | EBNA1 counter
NC(=O)c1sc(=S)n2c1[nH]c(=O)c1sccc12 | . | . | . | . | / | /
C#CCOCCOCCOCCNc1nc(N2CCN(C(=O)CCCCCCCCCCNC(=O)Cn3cc(CCCCCN)nn3)CC2)nc(N2CCN(C(=O)CCCCCCCCCCNC(=O)Cn3cc(C[C@@H](C)O)nn3)CC2)n1 | 46 | / | . | / | . | .
Cn1nc(-c2ccc(Cl)cc2)nc2c(=O)n(C)c(=O)nc1-2 | 49 | -41 | . | 54 | 82 | .
Cc1ccc(S(=O)(=O)N(C)C)cc1NC(=O)c1cc(-c2ccco2)nc2ccccc12 | . | . | . | / | / | /
COc1cc(C#Cc2c(-c3cncn3C)n(C)c3ccc(-c4cnc(OC)nc4)cc23)cc(OC)c1 | 38 | / | / | / | . | .
Cc1cc(NS(=O)(=O)c2c(C)[nH]c(=O)[nH]c2=O)ccc1Br | / | . | / | / | / | /
Cc1nn(-c2ccccc2)c(N2CCCC2)c1C=O | . | . | . | . | / | /
CCOC(=O)C(=O)/C(=C\N(C)C)c1onc(-c2ccccc2Cl)c1C(=O)OC | . | . | . | . | / | /
O=C(COc1ccc(S(=O)(=O)NC2CCCCC2)cc1Cl)NCC1CCCO1 (stereo not given) | 152 | . | . | . | . | .
C#CCOCCOCCOCCNc1nc(N2CCN(C(=O)CCCCCCCCCCNC(=O)[C@H](CCCCN)n3cc(CCO)nn3)CC2)nc(N2CCN(C(=O)CCCCCCCCCCNC(=O)[C@H](CCCCN)n3cc(C[C@@H](C)CC)nn3)CC2)n1 | 55 | / | . | / | 81 | .
CCCn1c2ccccc2c2cnn(CC(=O)NCCCN3CCN(c4ccccc4)CC3)c(=O)c21 | . | . | . | / | / | /
CCN(CC)CCOC(=O)c1ccc(N/C=C(/C#N)c2nc(-c3cccc(OC)c3)cs2)cc1 | 40 | . | . | . | . | .
COc1ccc(Br)cc1CNc1ccc(O)cc1 | 40 | / | . | . | . | .
O=C1c2ccccc2-c2onc3ccc(NCc4ccco4)c1c23 | 83 | -77 | . | 130 | 46 | .
N#CC(C#N)=C1C=C2C=C(N3CCCCC3)CCC2CC1 (stereo not given) | . | / | . | . | / | /
Fc1ccc(/C=N/NC2=Nc3cccc4cccc2c34)cc1 | 179 | . | . | 57 | . | .
